High-throughput results (PubChem)
Only some compounds are listed: those with a hit (about 1.7% of all), similar ones and a draw of the others.
LYPLA2 counter: LYPLA2 (human) inhibition in PME1 counter-screen; recombinant LYPLA2, FP-Rh probe fluorescence polarization; inhibition, % at 5.9 µM; 320,000 tested, 0.38% active; AID 2177;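 active = inhibition above the screen-wide mean plus 3 SD, limit set per campaign, cut at about 26% in these data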;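 note: 0% = LYPLA2 with DMSO and 100% = wells lacking LYPLA2 enzyme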
Target sequence (O95372 whole entry, looked up): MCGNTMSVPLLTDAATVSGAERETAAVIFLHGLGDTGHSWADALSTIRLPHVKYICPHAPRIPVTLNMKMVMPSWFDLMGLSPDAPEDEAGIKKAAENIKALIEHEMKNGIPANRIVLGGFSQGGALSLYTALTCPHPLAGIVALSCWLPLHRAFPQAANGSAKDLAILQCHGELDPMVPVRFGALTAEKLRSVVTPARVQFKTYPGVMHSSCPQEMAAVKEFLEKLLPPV
LYPLA1 counter: counter-screen for PME1 inhibitors: inhibitors of human LYPLA1; O75608; recombinant LYPLA1, FP-Rh probe fluorescence polarization; inhibition, % at 5.9 µM; 320,000 tested, 0.16% active;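 active = inhibition above the mean of all tested compounds plus 3 SD, set per campaign, cut at about 14% in these data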;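 note: inhibitors block serine hydrolase probe labeling of LYPLA1 so polarization falls; 0% = enzyme with DMSO and 100% = wells lacking LYPLA1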
Target sequence (O75608 whole entry, looked up): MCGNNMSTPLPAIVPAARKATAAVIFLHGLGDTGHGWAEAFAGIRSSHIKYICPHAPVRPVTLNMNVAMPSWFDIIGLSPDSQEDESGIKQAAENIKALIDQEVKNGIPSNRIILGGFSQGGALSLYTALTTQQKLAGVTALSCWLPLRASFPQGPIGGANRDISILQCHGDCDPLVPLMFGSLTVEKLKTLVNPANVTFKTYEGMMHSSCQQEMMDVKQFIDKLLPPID
PREPL inh: inhibitors of human prolyl oligopeptidase-like enzyme PREPL; recombinant PREPL, fluorescence polarization activity-based probe; 320,000 tested, 0.68% active; Q4J6C6; inhibition, % at 5.96 µM;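 note: 0% = enzyme with DMSO and 100% = wells lacking enzyme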
Hck-Nef inh: inhibitors of human Hck kinase activated by Nef. P08631. Recombinant Hck-YEEI plus Nef, Z-Lyte FRET kinase assay. inhibition, % at 20 µM. 220,000 tested, 0.68% active. AID 463187;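 active = Hck-Nef kinase inhibition above about 50%, limit read from the data; inactive = inhibition below that limit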;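 note: 0% = DMSO with Hck plus Nef and 100% = Hck alone without Nef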
p97 inhibitor: inhibitors of human p97 ATPase | 220,000 tested, 0.42% active | recombinant p97 ATPase, Kinase-Glo ATP luminescence, 3 h | P55072 | inhibition, % at 8 µM | AID 1481; in the data active = inhibition above about 15%;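 note: 0% = DMSO vehicle and 100% = wells lacking enzyme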
Rin1-Abl PPI inh: blocks binding of human Rin1 to Abl; P00519+Q13671; TR-FRET Rin1/Abl binding, biochemical; inhibition, % at 7.35 µM; 360,000 tested, 0.4% active; in the data active = inhibition above about 5%, passing the limit was not always enough
LYPLA1 confirm: counter-screen for PME1 inhibitors: confirmation of human LYPLA1 inhibitors | AID 2233 | shares compounds with LYPLA1 counter | inhibition, % at 5.9 µM | 480 tested, 69% active | recombinant LYPLA1, FP-Rh probe fluorescence polarization;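 active = mean inhibition across replicates above the hit cutoff set in the primary screen, cut at about 15% in these data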;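 note: loss of FP-Rh probe labeling of LYPLA1 seen as lower polarization; 0% = LYPLA1 with DMSO and 100% = wells lacking LYPLA1 enzyme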
LYPLA2 confirm: LYPLA2 (human) inhibition, confirmation counter-screen | shares compounds with LYPLA2 counter | recombinant LYPLA2, FP-Rh probe fluorescence polarization | inhibition, % at 5.9 µM | 1,100 tested, 72% active | AID 2232;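 active = mean inhibition across replicates above the hit cutoff set in the primary screen, cut at about 26% in these data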;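 note: blocked labeling of the enzyme by serine hydrolase FP-Rh probe lowers polarization; 0% = enzyme with DMSO and 100% = wells lacking LYPLA2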
PREPL confirm: human PREPL inhibition, confirmation; shares compounds with PREPL inh; recombinant PREPL, fluorescence polarization activity probe; inhibition, % at 5.96 µM; 2,000 tested, 67% active;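 note: 0% = protein with DMSO and 100% = wells lacking protein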
Active calls of the source: *; . = no result given. Cut-off read from the data, not from the text of the source, unless noted: active = inhibition above about 43%; inactive = the rest.

SMILES	LYPLA2 counter	LYPLA1 counter	PREPL inh	Hck-Nef inh	p97 inhibitor	Rin1-Abl PPI inh	LYPLA1 confirm	LYPLA2 confirm	PREPL confirm
CCn1c(CSc2nnc3ccccn23)nc2cc(C(=O)O)ccc21	42.8*	38.7*	22.8	-0.4	5.2	3.7	52.5*	51.1*	.
CCOC(=O)C1CCCN(C(=O)C2c3ccccc3Oc3ccccc32)C1 (stereo not given)	59.1*	56.1*	65.3*	1.6	-2.1	-4.1	4.6	2.7	-1.9
CC(C)(C)N(CC(=O)NC1CCCCC1)C(=O)CS(=O)CC(=O)Nc1ccc(F)cc1 (stereo not given)	2.5	1.9	5.6	.	.	4.0	.	.	.
Cc1noc(C)c1C(=O)OCC(=O)Nc1cccc(S(N)(=O)=O)c1	1.9	2.6	-1.1	-16.3	1.4	1.4	.	.	.
COc1cc(/C=N\NC(=O)c2ccc(Cn3cc(Br)c([N+](=O)[O-])n3)o2)cc(OC)c1O	-2.4	16.4*	51.2*	2.4	3.4	2.5	10.1	.	41.5
CCn1c(CSc2nnc(-c3cccnc3)n2-c2ccccc2C)nc2cc(C(=O)O)ccc21	80.1*	76.9*	49.3*	-1.0	-3.7	.	72.1*	72.2*	.
CC(C)N=c1cc2n(-c3ccc(Cl)cc3)c3ccccc3nc-2cc1Nc1ccc(Cl)cc1	42.6*	31.0*	45.5*	.	.	1.5	14.8*	7.2	48.2*
Cn1c(=O)c(NCCO)c2c3c(cccc31)C(=O)c1ccccc1-2	112.0*	97.1*	89.9*	-3.8	6.5	-29.1	93.5*	99.0*	102.8*
OC(COc1ccc(Cl)cc1)CN1CCN(c2cccc(Cl)c2)CC1 (stereo not given)	58.6*	19.8*	21.4	13.6	-0.2	1.1	27.1*	61.8*	.
CCCCN(C(=O)C(C)(C)Oc1ccc(Cl)cc1)c1c(N)n(CCC)c(=O)[nH]c1=O	-3.6	-1.1	4.7	.	.	0.2	.	.	.
CN(C)c1ccc(S(=O)(=O)NCC(=O)N2CCN(c3ccccc3)CC2)cc1[N+](=O)[O-]	28.0*	18.0*	3.7	.	.	-3.9	23.6*	26.4*	.
O=c1[nH]cnc2c1ncn2C1CCC(CO)O1 (stereo not given)	.	.	.	.	.	0.3	.	.	.
O=C(Oc1ccc([N+](=O)[O-])cc1)C1CC(=O)N(c2ccc3c(c2)OCCO3)C1 (stereo not given)	.	.	3.0	.	.	3.7	.	.	.
CCNc1c2c3c(cccc3n(C)c1=O)C(=O)c1ccccc1-2	51.0*	56.5*	69.2*	0.0	2.9	.	49.9*	64.2*	54.3*
CC(Sc1nnc(-c2cccnc2)n1N)C(=O)NCCC1=CCCCC1 (stereo not given)	.	.	.	.	.	3.4	.	.	.
Cc1ccc(S(=O)(=O)c2nnn3c2nc(N2CCC(C(N)=O)CC2)c2ccccc23)cc1	12.4	4.4	2.6	.	.	-2.7	.	.	.
CN(CC(=O)Nc1ccccc1Br)C(=O)C1CCN(C(=O)c2ccc(Cl)cc2)CC1	2.2	0.9	12.5	.	.	-0.2	.	.	.
COc1ccc(C(=O)COC(=O)COc2cc(C)cc(C)c2)cc1	4.8	-2.5	7.5	.	.	-3.3	.	.	.
Oc1cc2c(c(Cl)c1O)CCNCC2c1ccccc1 (stereo not given)	-2.9	-3.1	1.6	.	.	7.7	.	.	.
N#Cc1c(NC(=S)NC(=O)c2ccccc2)sc2c1CCC2	0.6	-3.1	-2.3	2.7	6.1	-0.7	.	.	.
CC(C)CN(CCCNC(=O)CN1C(=O)COc2ccc(S(=O)(=O)N3CCOCC3)cc21)CC(C)C	-4.2	-1.7	4.7	.	.	-2.2	.	.	.
COc1ccc(-c2noc(CCC(=O)N3CCN(c4cccc(OC)c4)CC3)n2)cc1	.	.	.	.	.	-0.2	.	.	.
O=C(N/N=C/c1cc(Cl)c(O)c(Cl)c1)c1cc2c(ccc3ccccc32)o1	7.3	24.1*	59.0*	.	.	1.1	8.8	.	68.5*
O=C(CN1CCN(c2ccccn2)CC1)Nc1cc(C(F)(F)F)ccc1Cl	-5.3	53.9*	46.9*	0.5	2.4	1.4	54.9*	.	30.5
Cc1ccc(C)c(C(=O)CCC(=O)N2CCN(c3cccc(C(F)(F)F)c3)CC2)c1	56.9*	37.5*	2.9	.	.	1.2	44.1*	64.1*	.
SMILES	LYPLA2 counter	LYPLA1 counter	PREPL inh	Hck-Nef inh	p97 inhibitor	Rin1-Abl PPI inh	LYPLA1 confirm	LYPLA2 confirm	PREPL confirm
O=C1c2ccccc2-c2onc3c(N4CCN(CCO)CC4)cc(N4CCN(C(=O)c5ccco5)CC4)c1c23	19.6	16.6*	44.7*	.	.	-13.0	9.5	.	55.7*
COc1ccc(OC)c(NC(=O)c2cc(S(=O)(=O)N(C)C)ccc2N2CCCC2)c1	5.7	1.8	-0.6	.	.	0.9	.	.	.
COc1ccc2c(c1)C(=O)[C@H](O)[C@@H](c1ccc(OC)c(Br)c1)O2	92.6*	44.1*	11.4	-11.1	6.1	.	41.5*	93.1*	.
CCc1cc(C(=O)Nc2cc(S(=O)(=O)N3CCOCC3)ccc2N2CCN(CC)CC2)sc1C	.	.	.	.	.	2.4	.	.	.
CCOc1ccc(/C=N/Nc2cc(N3CCOCC3)nc(C)n2)c(O)c1	13.5	30.5*	21.9	.	.	3.8	33.3*	.	.
Cn1c(=O)c(NCCc2ccccc2)c2c3c(cccc31)C(=O)c1ccccc1-2	174.4*	148.3*	163.4*	-10.7	-4.6	-16.4	130.4*	169.8*	166.4*
CN(c1cccc(Cl)c1)S(=O)(=O)c1cccc(C(=O)NN2CCOCC2)c1	2.6	-3.6	7.2	.	.	0.6	.	.	.
CC1CCc2c(sc(NC(=O)CN3CCN(C(=O)c4ccco4)CC3)c2C#N)C1 (stereo not given)	24.8	42.0*	13.8	30.5	6.2	-0.7	41.8*	.	.
COc1ccc(CNc2ccccc2)cc1Br	-4.8	-0.9	14.7	10.3	1.6	1.4	.	.	.
Cc1cc(C(=O)COc2cccc3cccnc23)c(C)n1C	29.1*	21.4*	64.7*	1.3	6.2	-0.6	6.5	7.3	9.9
c1ccc(CN2CCN(CCCNc3ccc4nnc(-c5ccccc5)n4n3)CC2)cc1	38.5*	36.0*	-30.1	15.7	-2.8	0.7	38.2*	29.0*	.
COc1cc(CC(=O)OCC(=O)NCc2cccs2)cc(OC)c1OC	.	.	6.7	.	.	2.1	.	.	.
COc1ccc(S(=O)(=O)N(Cc2ccccc2)Cc2nc3ccccc3c(=O)[nH]2)cc1	4.2	2.5	4.4	0.2	-2.3	-1.5	.	.	.
CC[n+]1c(/C=C/N(C)c2ccccc2)oc2ccc(Cl)cc21	1.3	-1.1	10.2	0.7	-0.3	-2.6	.	.	.
COc1cc(COc2ccc3c(C)c(Cc4ccccc4)c(=O)oc3c2)cc(OC)c1OC	50.5*	17.3*	-9.3	-0.5	-6.9	1.5	36.2*	57.5*	.
O=C1c2ccccc2-c2onc3ccc(NCc4ccco4)c1c23	118.2*	98.5*	82.2*	24.5	-1.0	-13.9	100.2*	120.8*	105.8*
